The results in this text go back to PubChem BioAssay.

Each structure is given as a SMILES string. The source made the active and inactive calls.

Assay [1] concerns the target Albumin (Bos taurus) (UniProt P02769). In words: compounds binding labelled BSA control protein – biochemical, small-molecule microarray, Alexa647 label, 635/667 nm fluorescence, artefact control for SMM control protein annotation, profiling panel (AID 1118).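 Also: score merges 667 nm emission intensity and signal-to-noise per printed compound spot.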 Conditions: BSA-A647 binding, fluorescence 635 nm, higher = more signal.
Assay [2] in a line: probe aXIP binding to arrayed compounds – biochemical, NeuroSMM set, 635/667 nm fluorescence, primary screen (AID 1119).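 Also: probe is the protein aXip251-270 applied at 1 µg/mL to compound-printed slides; binding of probe to printed compounds measured as 667 nm fluorescence plus signal to noise.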 Particulars: small-molecule microarray, higher = more signal, called active from +8 up or from −8 down.
Assay [3] in a line: probe aNOTCH3 binding on compound microarray – biochemical, small-molecule microarray, 635/667 nm fluorescence, primary screen (AID 1120).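 Also: probe is a biotin-tagged antibody raised against NOTCH3 rather than NOTCH3 protein; score merges spot fluorescence near 667 nm with spot signal to noise.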 Conditions: higher = more signal.
Assay [4] is described as follows: probe aNOTCH2 binding on compound microarray – biochemical, small-molecule microarray, 635/667 nm fluorescence, primary screen (AID 1121).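 Also: score merges feature fluorescence read at 667 nm with its signal to noise.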 Particulars: higher = more signal.
Assay [5] addresses Carbonic anhydrase 2 (Homo sapiens) (UniProt P00918). In words: compounds binding carbonic anhydrase 2 – biochemical, small-molecule microarray, Alexa647-labelled CAII, profiling panel (AID 1122). Conditions: CAII-A647 binding fluorescence, higher = more signal.
Assay [6] is described as follows: COS7 lysate on small-molecule microarray, probe aHis, 635 nm (AID 1123).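 Also: z-score combines 667nm fluorescence intensity with signal-to-noise per printed compound spot.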 Conditions: COS7 cell lysate, fluorescence, higher = more signal.
Assay [7] is described as follows: probe aLAP1 signal on lysate-treated microarray – cell lysate, small-molecule microarray, COS7 lysate, primary screen (AID 1124).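 Also: lysate comes from COS7 cells expressing LAP1 and is applied at 0.3 µg/mL; score merges spot fluorescence near 667 nm with signal-to-noise over triplicate slides.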 Particulars: probe aLAP1, fluorescence, higher = more signal.
For assay [8], the system named is Sam68 (KHDRBS1). The assay can be described thus: compounds binding KHDRBS1 protein – biochemical, small-molecule microarray, 635 nm fluorescence, primary screen (AID 1125).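 Also: score merges 667 nm channel intensity with signal to noise over triplicate slides.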 Particulars: higher = more signal.
In assay [9] the test system is Chordin-like protein 2 (CHRDL2). In words: compounds binding chordin-like 2 – biochemical, small-molecule microarray, 635 nm fluorescence, primary screen (AID 1126).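 Also: printed compound slides probed with Chrdl2 protein at 4 µg/mL for 1 h at 4 C; score merges 667 nm emission intensity with signal to noise over three replicate slides.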 Conditions: fluorescence 635 nm, higher = more signal.
The target of assay [10] is Concanavalin-A (Canavalia ensiformis) (UniProt P02866). The assay can be described thus: compounds binding concanavalin A lectin – biochemical, small-molecule microarray, Alexa647 label, 635 nm, artefact control for SMM control protein annotation, primary screen (AID 1127).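 Also: z combines 667 nm emission intensity with signal-to-noise across three replicate slides.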 Conditions: ConA-A647 binding fluorescence, higher = more signal.
Sequence of Concanavalin-A (Canavalia ensiformis) (P02866 whole entry, looked up): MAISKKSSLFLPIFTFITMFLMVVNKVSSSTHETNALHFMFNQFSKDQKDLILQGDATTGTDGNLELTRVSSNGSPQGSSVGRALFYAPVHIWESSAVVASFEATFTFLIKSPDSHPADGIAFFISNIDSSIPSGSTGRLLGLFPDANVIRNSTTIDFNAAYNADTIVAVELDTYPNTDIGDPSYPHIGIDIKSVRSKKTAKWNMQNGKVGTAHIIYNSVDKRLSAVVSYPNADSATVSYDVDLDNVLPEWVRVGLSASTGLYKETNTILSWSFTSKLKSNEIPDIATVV
Assay [11] is described as follows: compounds binding Alexa647 anti-His antibody – biochemical, small-molecule microarray, 635 nm fluorescence, artefact control for SMM control protein annotation, primary screen (AID 1128).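 Also: score merges feature fluorescence with signal-to-noise for each printed compound spot.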 Conditions: higher = more signal.
For assay [12], the system named is Human papillomavirus type 1a E7 protein (residues 1-88). The assay can be described thus: HPV1a E7 small-molecule binders, primary screen, biochemical, small-molecule microarray, residues 1-88, 635 nm (AID 1129). Conditions: small-molecule microarray binding, fluorescence 635 nm; higher = more signal.
Assay [13] concerns the target Focal adhesion kinase 1 (Homo sapiens) (UniProt Q05397). The assay can be described thus: PTK2 protein binding on printed compound slides – biochemical, small-molecule microarray, 635/667 nm fluorescence, BSA, DTT, primary screen (AID 1130).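 Also: composite of spot emission at 667 nm and signal to noise over triplicate slides.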 Conditions: 635 nm fluorescence, higher = more signal.
The subject of assay [14] is Fibrinogen (Alexa647-labelled). The assay can be described thus: Alexa647-fibrinogen binding to printed small molecules – biochemical, small-molecule microarray, 635/667 nm fluorescence, artefact control for SMM control-protein annotation, profiling panel (AID 1131).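 Also: z-score merges 667 nm fluorescence with per-spot signal-to-noise over triplicate slides.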 Conditions: fibrinogen-A647 binding fluorescence, higher = more signal.
Assay [15] deals with Follistatin (Homo sapiens) (UniProt P19883). The assay can be described thus: FST protein binding to printed compounds – biochemical, small-molecule microarray, 635/667 nm fluorescence, primary screen (AID 1132). Particulars: 635 nm fluorescence, higher = more signal.
Sequence of Follistatin (Homo sapiens) (P19883 whole entry, looked up): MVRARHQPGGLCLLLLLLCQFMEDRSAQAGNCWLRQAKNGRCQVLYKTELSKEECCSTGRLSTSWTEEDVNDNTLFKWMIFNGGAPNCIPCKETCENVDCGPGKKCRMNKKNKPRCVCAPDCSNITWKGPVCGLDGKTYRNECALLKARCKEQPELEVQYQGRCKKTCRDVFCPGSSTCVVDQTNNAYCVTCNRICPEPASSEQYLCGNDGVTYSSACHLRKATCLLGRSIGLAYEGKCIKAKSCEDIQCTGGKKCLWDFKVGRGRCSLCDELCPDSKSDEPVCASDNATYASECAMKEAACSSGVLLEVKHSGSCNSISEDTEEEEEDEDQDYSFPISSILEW
The target of assay [16] is Fibroblast growth factor 2 (Homo sapiens) (UniProt P09038). The assay can be described thus: basic fibroblast growth factor binding to printed compounds – biochemical, small-molecule microarray, 635/667 nm fluorescence, primary screen (AID 1133). Particulars: FGF2, fluorescence 635/667, higher = more signal.
Sequence of Fibroblast growth factor 2 (Homo sapiens) (P09038 whole entry, looked up): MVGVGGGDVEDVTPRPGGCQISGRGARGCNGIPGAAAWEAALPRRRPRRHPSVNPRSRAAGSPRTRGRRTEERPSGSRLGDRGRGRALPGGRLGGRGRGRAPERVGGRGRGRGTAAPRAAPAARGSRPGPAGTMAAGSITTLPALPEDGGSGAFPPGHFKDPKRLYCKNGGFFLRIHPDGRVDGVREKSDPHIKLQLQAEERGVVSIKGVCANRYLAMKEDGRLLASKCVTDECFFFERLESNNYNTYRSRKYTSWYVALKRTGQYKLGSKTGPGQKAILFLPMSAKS
Assay [17] in a line: JC-1 mitochondrial potential readout, lung cancer cells – cell-based, A549, JC-1 fluorescence, basal, 24 h, 100 nL, profiling panel (AID 1138).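 Also: A549 lung adenocarcinoma cells under basal conditions with no added stimulus; test concentration not given here.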 Conditions: higher = more signal.
Assay [18] deals with Lefty1. The assay can be described thus: Lefty1 protein binding to printed compounds – biochemical, small-molecule microarray, 635/667 nm fluorescence, primary screen (AID 1139). Particulars: fluorescence 635/667, higher = more signal.
Assay [19] relates to wheat germ agglutinin (Triticum aestivum), Alexa647-labelled. The assay can be described thus: Alexa647-WGA lectin binding to printed small molecules – biochemical, small-molecule microarray, 635/667 nm fluorescence, artefact control for SMM control-protein annotation, profiling panel (AID 1140).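 Also: score merges 667 nm feature emission with signal to noise over triplicate slides.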 Particulars: WGA-A647 binding, 635 nm fluorescence, higher = more signal.
Assay [20] has as its target Luciferin 4-monooxygenase (Photinus pyralis) (UniProt P08659). The assay can be described thus: inhibition of purified Photinus pyralis luciferase – biochemical, luminescence, purified enzyme, 2006 set, primary screen (AID 1141).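 Also: cell-free assay with purified firefly luciferase at 100 ng per well in PBS; test concentration not given here.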 Particulars: purified firefly luciferase, SteadyGlo luminescence, 30 min; higher = more signal, called active from +8 up or from −8 down.

Sequence of Albumin (Bos taurus) (P02769 whole entry, looked up): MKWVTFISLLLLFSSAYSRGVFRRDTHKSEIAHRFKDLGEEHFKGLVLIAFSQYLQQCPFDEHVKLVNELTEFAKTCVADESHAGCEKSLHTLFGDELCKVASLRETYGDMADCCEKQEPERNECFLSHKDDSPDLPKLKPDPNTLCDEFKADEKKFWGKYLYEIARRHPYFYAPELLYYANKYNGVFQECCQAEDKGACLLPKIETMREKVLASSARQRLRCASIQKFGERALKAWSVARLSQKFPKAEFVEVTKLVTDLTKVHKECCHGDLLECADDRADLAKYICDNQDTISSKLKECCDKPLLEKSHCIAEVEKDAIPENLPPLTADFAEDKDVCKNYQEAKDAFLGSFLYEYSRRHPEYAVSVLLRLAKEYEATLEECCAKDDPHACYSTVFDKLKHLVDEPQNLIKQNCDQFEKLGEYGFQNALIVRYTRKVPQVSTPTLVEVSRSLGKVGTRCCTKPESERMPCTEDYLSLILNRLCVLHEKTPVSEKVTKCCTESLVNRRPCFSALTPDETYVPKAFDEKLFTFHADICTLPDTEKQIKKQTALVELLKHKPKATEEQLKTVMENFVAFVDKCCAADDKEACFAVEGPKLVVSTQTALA
Sequence of Luciferin 4-monooxygenase (Photinus pyralis) (P08659 whole entry, looked up): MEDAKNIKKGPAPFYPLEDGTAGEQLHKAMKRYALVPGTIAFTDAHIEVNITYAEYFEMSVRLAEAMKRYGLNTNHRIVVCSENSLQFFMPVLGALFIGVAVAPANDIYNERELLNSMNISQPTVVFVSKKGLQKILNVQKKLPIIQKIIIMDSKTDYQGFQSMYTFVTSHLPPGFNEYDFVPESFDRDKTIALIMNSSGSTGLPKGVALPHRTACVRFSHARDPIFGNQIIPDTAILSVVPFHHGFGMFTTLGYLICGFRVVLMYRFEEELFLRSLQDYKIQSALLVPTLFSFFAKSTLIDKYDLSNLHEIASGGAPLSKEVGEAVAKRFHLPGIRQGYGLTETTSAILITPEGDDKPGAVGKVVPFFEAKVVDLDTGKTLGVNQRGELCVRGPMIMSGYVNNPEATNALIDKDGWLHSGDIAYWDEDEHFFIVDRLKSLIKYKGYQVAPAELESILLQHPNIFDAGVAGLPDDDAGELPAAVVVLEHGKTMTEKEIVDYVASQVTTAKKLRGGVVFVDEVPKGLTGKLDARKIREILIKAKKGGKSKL
Sequence of Focal adhesion kinase 1 (Homo sapiens) (Q05397 whole entry, looked up): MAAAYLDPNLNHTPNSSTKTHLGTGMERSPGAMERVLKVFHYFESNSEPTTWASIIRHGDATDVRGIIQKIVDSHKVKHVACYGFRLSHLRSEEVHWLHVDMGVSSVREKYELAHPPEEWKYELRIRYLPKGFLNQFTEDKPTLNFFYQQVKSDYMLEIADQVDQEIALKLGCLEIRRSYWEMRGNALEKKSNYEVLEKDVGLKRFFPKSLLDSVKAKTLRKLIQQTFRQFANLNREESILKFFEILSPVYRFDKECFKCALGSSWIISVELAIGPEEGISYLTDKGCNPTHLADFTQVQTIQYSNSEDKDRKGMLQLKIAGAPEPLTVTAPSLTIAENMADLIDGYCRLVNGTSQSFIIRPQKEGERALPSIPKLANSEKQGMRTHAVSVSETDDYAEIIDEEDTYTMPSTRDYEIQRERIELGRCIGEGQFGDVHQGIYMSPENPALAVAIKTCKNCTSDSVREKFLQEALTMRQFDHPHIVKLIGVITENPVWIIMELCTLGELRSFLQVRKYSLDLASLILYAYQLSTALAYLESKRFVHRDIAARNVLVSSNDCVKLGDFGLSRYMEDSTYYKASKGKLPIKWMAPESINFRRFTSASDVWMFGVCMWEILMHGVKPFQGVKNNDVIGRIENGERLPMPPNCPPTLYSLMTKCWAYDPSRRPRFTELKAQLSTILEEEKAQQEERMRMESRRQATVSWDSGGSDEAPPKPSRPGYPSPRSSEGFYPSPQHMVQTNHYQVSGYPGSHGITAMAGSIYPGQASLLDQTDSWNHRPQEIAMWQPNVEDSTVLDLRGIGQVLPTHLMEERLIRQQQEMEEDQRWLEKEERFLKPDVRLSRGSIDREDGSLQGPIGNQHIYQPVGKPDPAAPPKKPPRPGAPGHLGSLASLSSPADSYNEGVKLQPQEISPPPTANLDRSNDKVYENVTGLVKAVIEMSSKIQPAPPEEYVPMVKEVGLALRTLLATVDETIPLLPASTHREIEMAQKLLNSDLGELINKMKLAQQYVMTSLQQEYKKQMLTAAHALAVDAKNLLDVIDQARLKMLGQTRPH

Regarding `NC(=O)N1C(=O)C2C(C1=O)C1C=C(c3ccc(CO)cc3)C2C(C2CC2)N1Cc1cc2c(cc1Br)OCO2` (stereo not given), the composite z-score was 0.585 in assay [1]; -0.0377 in assay [3]; -0.0745 in [4]; 0.762 in assay [5]; 1.32 in [6]; -0.421 in assay [7]. The composite z-score was 0.61 in [8]; -0.312 in [9]; 0.574 in assay [10]; 2.29 in assay [11]; 0.066 in [12]; 0.138 in [13]. The composite z-score in assay [14] was 0.157; in [15], 0.197; in assay [16], -0.149; in [18], 0.828; in assay [19], 0.216. Also, in assay [2], the composite Z-score was 0.219 (inactive). The z-score in [17] is 1.96; in assay [20], -2.17 (inactive).

On to `O=C(O)[C@H]1C[C@H]2C(=O)N[C@@H](Cc3ccccc3)C(=O)N2[C@H]1c1ccc(O)cc1`, for which the composite z-score in assay [1] was -0.728; in [3], -0.0918; in [4], -0.0415; in assay [5] it was 0.659; in assay [6] it was 1.88; in [7] it was 0.414. Further, the composite z-score was 1.08 in assay [8]; -0.372 in assay [9]; 0.956 in assay [10]; 1.19 in assay [11]; -0.514 in assay [12]; 0.171 in [13]. Besides, the composite z-score in [14] is -0.0232; in assay [15], 1.26; in assay [16] it was 0.677; in assay [18], 0.438; in assay [19] it was 0.302. Further, the composite Z-score in assay [2] was 1.09 (inactive). For the same compound, the z-score in assay [17] is 1.2; in [20] it was -1.3 (inactive).

For `C=C(C1=CCN(S(=O)(=O)c2ccc(C)cc2)C1)[C@@H](OC(C)=O)[C@@H]1CCCN1S(=O)(=O)c1ccccc1[N+](=O)[O-]`, the composite z-score in assay [1] is -1.41; in assay [3], -0.127; in [4] it was -0.194; in [5] it was 0.139; in assay [6], 0.586; in assay [7] it was -0.273. Also, the composite z-score was -0.339 in [8]; -0.486 in [9]; -1.53 in assay [10]; 0.0491 in assay [11]; 0.128 in assay [12]; 0.137 in assay [13]. Besides, the composite z-score in assay [14] was -1.38; in [15], -0.273; in assay [16], -0.343; in [18], -0.0118; in assay [19], -1.42. For the same compound, the composite Z-score in [2] was -0.0256 (inactive). In addition, the z-score is 1.7 in [17] and -1.35 (inactive) in assay [20].

`COCCOC(=O)N1C(=O)[C@@]2(c3cc(C#CC4(O)CCCCCC4)ccc31)[C@H](c1ccc(O)cc1)N1[C@H](c3ccccc3)[C@H](c3ccccc3)OC(=O)[C@H]1[C@@H]2C(N)=O`: the composite z-score in assay [1] is 0.93; in [3], 0.0196; in assay [4] it was -0.044; in assay [5], 0.704; in assay [6], 1.81; in assay [7], 1.34. Moreover, the composite z-score in [8] was 1.33; in [9], -0.485; in assay [10] it was 0.641; in [11] it was 1.53; in assay [12], 0.745; in assay [13], 1.36. For the same compound, the composite z-score in assay [14] is -0.173; in assay [15], 0.419; in assay [16], 0.308; in [18], 0.462; in assay [19], 0.706. Moreover, in assay [2], the composite Z-score is -0.108 (inactive). The values for the z-score in assay [17] and in [20] were 0.446 and -1.37 (inactive), respectively.

Take `COc1ccc([Si](C)(C)[C@H]2[C@H](CC(=O)N(CCO)Cc3ccccc3)O[C@@]3(C(=O)N(Cc4ccc(N5CCC5=O)cc4)c4ccccc43)[C@@H]2C)cc1`: the composite z-score in assay [1] was 0.101; in [3], -0.219; in assay [4] it was -0.141; in assay [5], 0.339; in assay [6], 0.888; in [7] it was 0.371. Further, the composite z-score in assay [8] was -0.114; in assay [9], 0.286; in assay [10] it was 0.385; in [11], 0.122; in [12], -0.178; in assay [13], 0.13. For the same compound, the composite z-score in assay [14] was 0.158; in [15], 0.41; in assay [16] it was 0.11; in [18], -0.143; in assay [19], 0.429. In addition, the composite Z-score in assay [2] was 0.506 (inactive). Further, the z-score in assay [17] was 0.0735; in assay [20] it was -1.23 (inactive).

As for `COc1ccc([Si](C)(C)[C@@H]2[C@@H](CCn3cc([C@H](O)c4ccccc4)nn3)O[C@]3(C(=O)N(C)c4c(Br)cc(C)cc43)[C@H]2C)cc1`, the composite z-score is -0.0364 in [1]; -0.129 in [3]; -0.118 in assay [4]; -0.273 in assay [5]; -0.525 in [6]; -0.129 in assay [7]. For the same compound, the composite z-score in [8] is -0.849; in assay [9], -0.254; in assay [10], -0.679; in assay [11], 0.18; in assay [12], -0.773; in assay [13], -0.501. Also, the composite z-score in assay [14] is -0.59; in assay [15] it was 1.19; in assay [16], 1.44; in assay [18] it was -0.166; in assay [19], 0.397. For the same compound, the composite Z-score in assay [2] is 0.62 (inactive). The z-score in assay [17] is 0.517; in assay [20], -2.15 (inactive).

As for `CCCNC(=O)[C@@]1(Sc2ccc(C)cc2)CC(=O)N(Cc2cc(C(F)(F)F)cc(C(F)(F)F)c2)[C@@H]1c1ccc(CO)cc1I`, the composite z-score in assay [1] was 0.502; in assay [3] it was -0.125; in [4], 0.0042; in assay [5], 0.883; in assay [6], 0.918; in assay [7], 0.349. The composite z-score in assay [8] was 0.354; in [9], -0.605; in [10], -0.12; in [11], -0.187; in [12], -0.574; in assay [13], -0.101. For the same compound, the composite z-score in [14] is -0.0242; in assay [15], -0.0247; in assay [16] it was -1.22; in assay [18], -0.487; in assay [19], -0.405. In addition, the composite Z-score in assay [2] is 0.414 (inactive). The values for the z-score in assay [17] and in [20] were -0.283 and -0.839 (inactive), respectively.

On to `C=CC[C@@H](OC(=O)Nc1ccc(SC)cc1)c1ccc(OCCO)cc1`, for which the composite z-score is -0.733 in assay [1]; -0.267 in [3]; -0.179 in [4]; 0.758 in [5]; 1.99 in assay [6]; 0.105 in assay [7]. The composite z-score in [8] was 0.655; in assay [9], -2.01; in assay [10], -0.264; in assay [11], 2.42; in assay [12], -0.0392; in assay [13], -0.783. Also, the composite z-score was -1.58 in assay [14]; -1.15 in assay [15]; -0.991 in assay [16]; -0.763 in assay [18]; -0.666 in assay [19]. Besides, in assay [2], the composite Z-score was 0.667 (inactive). Also, the z-score in assay [17] was 0.844; in assay [20] it was -3.91 (inactive).
